Test results as given in article PMC5540273 (PLoS ONE, 2017).

Key:
Details in all cases: concentration: 1 μM,replicates: in singlicate; n = 1
[1] = tested on: T1, DCAMKL2
T1 construct: gene DCLK2

[2] = tested on: T2, DCAMKL3
T2 construct: gene DCLK3

[3] = tested on: DDR1
[4] = tested on: DDR2
[5] = tested on: T3, DLK
T3 construct: gene MAP3K12

[6] = tested on: T4, DMPK2
T4 construct: gene CDC42BPG

[7] = tested on: DMPK
[8] = tested on: T5, DRAK1
T5 construct: gene STK17A

[9] = tested on: T6, DRAK2
T6 construct: gene STK17B

[10] = tested on: DYRK1A
[11] = tested on: DYRK1B
[12] = tested on: DYRK2
[13] = tested on: EGFR
[14] = tested on: EIF2AK1
[15] = tested on: EPHA1
[16] = tested on: EPHA2
[17] = tested on: EPHA3
[18] = tested on: EPHA4
[19] = tested on: EPHA5
[20] = tested on: EPHA6
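Further: KINOMEscan kinase panel screen.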

O=C(Nc1n[nH]c2cc(-c3ccco3)ccc12)C1CC1 [SB-737447]
%Inh [1]: 1%
%Inh [2]: 0%
%Inh [3]: 0%
%Inh [4]: 0%
%Inh [5]: 0%
%Inh [6]: 0%
%Inh [7]: 0%
%Inh [8]: 27%
%Inh [9]: 0%
%Inh [10]: 16%
%Inh [11]: 0%
%Inh [12]: 31%
%Inh [13]: 9%
%Inh [14]: 0%
%Inh [15]: 0%
%Inh [16]: 10%
%Inh [17]: 19%
%Inh [18]: 0%
%Inh [19]: 0%
%Inh [20]: 0%

C[C@@H](Oc1cc(-n2cnc3cc(-c4ccncc4)ccc32)sc1C(N)=O)c1ccccc1Cl [GSK479719]
%Inh [1]: 3%
%Inh [2]: 0%
%Inh [3]: 0%
%Inh [4]: 0%
%Inh [5]: 0%
%Inh [6]: 0%
%Inh [7]: 0%
%Inh [8]: 0%
%Inh [9]: 0%
%Inh [10]: 57%
%Inh [11]: 18%
%Inh [12]: 31%
%Inh [13]: 28%
%Inh [14]: 18%
%Inh [15]: 0%
%Inh [16]: 29%
%Inh [17]: 100%
%Inh [18]: 21%
%Inh [19]: 0%
%Inh [20]: 29%

O=C1NCCc2[nH]c(-c3ccncc3)cc21
%Inh [1]: 0%
%Inh [2]: 91.8%
%Inh [3]: 17%
%Inh [4]: 0%
%Inh [5]: 8%
%Inh [6]: 0%
%Inh [7]: 13%
%Inh [8]: 97.2%
%Inh [9]: 100%
%Inh [10]: 99.7%
%Inh [11]: 97.6%
%Inh [12]: 97.1%
%Inh [13]: 0%
%Inh [14]: 0%
%Inh [15]: 2%
%Inh [16]: 0%
%Inh [17]: 0%
%Inh [18]: 30%
%Inh [19]: 31%
%Inh [20]: 41%

OCCn1cc(-c2cnc3nnn(Cc4ccc5ncccc5c4)c3n2)cn1
%Inh [1]: 0%
%Inh [2]: 0%
%Inh [3]: 0%
%Inh [4]: 4%
%Inh [5]: 0%
%Inh [6]: 0%
%Inh [7]: 0%
%Inh [8]: 10%
%Inh [9]: 12%
%Inh [10]: 0%
%Inh [11]: 19%
%Inh [12]: 0%
%Inh [13]: 0%
%Inh [14]: 0%
%Inh [15]: 0%
%Inh [16]: 0%
%Inh [17]: 0%
%Inh [18]: 0%
%Inh [19]: 0%
%Inh [20]: 0%

COc1cc2c(Nc3ccc(NC(=O)c4ccccc4)cc3)ncnc2cc1OCCCN1CCOCC1 [GSK301329]
%Inh [1]: 26%
%Inh [2]: 0%
%Inh [3]: 0%
%Inh [4]: 0%
%Inh [5]: 89%
%Inh [6]: 0%
%Inh [7]: 0%
%Inh [8]: 0%
%Inh [9]: 0%
%Inh [10]: 25%
%Inh [11]: 0%
%Inh [12]: 35%
%Inh [13]: 90%
%Inh [14]: 4%
%Inh [15]: 3%
%Inh [16]: 4%
%Inh [17]: 0%
%Inh [18]: 7%
%Inh [19]: 0%
%Inh [20]: 5%

CN(c1ccccc1CNc1nc(Nc2ccc3c(c2)CC(=O)N3)ncc1C(F)(F)F)S(C)(=O)=O
%Inh [1]: 0%
%Inh [2]: 94.8%
%Inh [3]: 12%
%Inh [4]: 0%
%Inh [5]: 19%
%Inh [6]: 0%
%Inh [7]: 25%
%Inh [8]: 96.5%
%Inh [9]: 98.4%
%Inh [10]: 28%
%Inh [11]: 30%
%Inh [12]: 1%
%Inh [13]: 0%
%Inh [14]: 0%
%Inh [15]: 12%
%Inh [16]: 4%
%Inh [17]: 0%
%Inh [18]: 2%
%Inh [19]: 6%
%Inh [20]: 34%

Cl.c1ccc(Oc2ccc(Nc3ccnc4cc(-c5ccc(CN6CCNCC6)o5)ccc34)cc2)nc1 [GW567142]
%Inh [1]: 0%
%Inh [2]: 36%
%Inh [3]: 70%
%Inh [4]: 27%
%Inh [5]: 41%
%Inh [6]: 0%
%Inh [7]: 0%
%Inh [8]: 9%
%Inh [9]: 0%
%Inh [10]: 1%
%Inh [11]: 0%
%Inh [12]: 33%
%Inh [13]: 97.7%
%Inh [14]: 0%
%Inh [15]: 77%
%Inh [16]: 0%
%Inh [17]: 16%
%Inh [18]: 0%
%Inh [19]: 0%
%Inh [20]: 0%

NC(=O)Nc1sc(-c2ccc(F)cc2)cc1C(N)=O [GW789449]
%Inh [1]: 0%
%Inh [2]: 0%
%Inh [3]: 11%
%Inh [4]: 39%
%Inh [5]: 38%
%Inh [6]: 0%
%Inh [7]: 0%
%Inh [8]: 43%
%Inh [9]: 70%
%Inh [10]: 23%
%Inh [11]: 52%
%Inh [12]: 25%
%Inh [13]: 23%
%Inh [14]: 0%
%Inh [15]: 60%
%Inh [16]: 25%
%Inh [17]: 0%
%Inh [18]: 14%
%Inh [19]: 7%
%Inh [20]: 11%

CC(=O)c1c(-c2ccncc2)[nH]c(-c2ccncc2)c1C [GW493036]
%Inh [1]: 3%
%Inh [2]: 0%
%Inh [3]: 67%
%Inh [4]: 0%
%Inh [5]: 0%
%Inh [6]: 0%
%Inh [7]: 23%
%Inh [8]: 44%
%Inh [9]: 76%
%Inh [10]: 99.9%
%Inh [11]: 100%
%Inh [12]: 92.3%
%Inh [13]: 37%
%Inh [14]: 17%
%Inh [15]: 19%
%Inh [16]: 6%
%Inh [17]: 0%
%Inh [18]: 0%
%Inh [19]: 0%
%Inh [20]: 0%

CNC(=O)c1ccccc1Nc1nc(Nc2cccc(CS(C)(=O)=O)c2)ncc1C.O=CO [GSK1520489]
%Inh [1]: 15%
%Inh [2]: 0%
%Inh [3]: 99.9%
%Inh [4]: 95.9%
%Inh [5]: 96.6%
%Inh [6]: 0%
%Inh [7]: 0%
%Inh [8]: 91.6%
%Inh [9]: 5%
%Inh [10]: 95.6%
%Inh [11]: 83%
%Inh [12]: 97%
%Inh [13]: 99%
%Inh [14]: 0%
%Inh [15]: 99.6%
%Inh [16]: 99.1%
%Inh [17]: 91.8%
%Inh [18]: 88%
%Inh [19]: 93%
%Inh [20]: 90%

Cn1ccc2ncnc(Oc3ccc(NC(=O)Nc4cnn(C(C)(C)C)c4)c(Cl)c3)c21
%Inh [1]: 5%
%Inh [2]: 2%
%Inh [3]: 100%
%Inh [4]: 100%
%Inh [5]: 0%
%Inh [6]: 0%
%Inh [7]: 15%
%Inh [8]: 0%
%Inh [9]: 3%
%Inh [10]: 11%
%Inh [11]: 62%
%Inh [12]: 6%
%Inh [13]: 25%
%Inh [14]: 0%
%Inh [15]: 0%
%Inh [16]: 22%
%Inh [17]: 54%
%Inh [18]: 23%
%Inh [19]: 18%
%Inh [20]: 89%

O=C(Nc1cccc(C(F)(F)F)c1)c1cccc(Oc2ccc3nccn3n2)c1
%Inh [1]: 6%
%Inh [2]: 9%
%Inh [3]: 97.1%
%Inh [4]: 95.9%
%Inh [5]: 0%
%Inh [6]: 1%
%Inh [7]: 13%
%Inh [8]: 0%
%Inh [9]: 0%
%Inh [10]: 5%
%Inh [11]: 14%
%Inh [12]: 6%
%Inh [13]: 13%
%Inh [14]: 0%
%Inh [15]: 7%
%Inh [16]: 42%
%Inh [17]: 11%
%Inh [18]: 17%
%Inh [19]: 11%
%Inh [20]: 10%

O=C(Nc1ccccc1)c1cccc(Oc2ccc3nccn3n2)c1
%Inh [1]: 40%
%Inh [2]: 0%
%Inh [3]: 45%
%Inh [4]: 42%
%Inh [5]: 1%
%Inh [6]: 6%
%Inh [7]: 11%
%Inh [8]: 7%
%Inh [9]: 14%
%Inh [10]: 0%
%Inh [11]: 28%
%Inh [12]: 0%
%Inh [13]: 3%
%Inh [14]: 0%
%Inh [15]: 7%
%Inh [16]: 19%
%Inh [17]: 0%
%Inh [18]: 4%
%Inh [19]: 0%
%Inh [20]: 2%

Cc1nnc(-c2ccc3occ(-c4ccc(S(C)=O)cc4)c3n2)o1 (stereo not shown)
%Inh [1]: 0%
%Inh [2]: 0%
%Inh [3]: 0%
%Inh [4]: 1%
%Inh [5]: 0%
%Inh [6]: 0%
%Inh [7]: 0%
%Inh [8]: 0%
%Inh [9]: 0%
%Inh [10]: 0%
%Inh [11]: 0%
%Inh [12]: 0%
%Inh [13]: 0%
%Inh [14]: 0%
%Inh [15]: 0%
%Inh [16]: 3%
%Inh [17]: 4%
%Inh [18]: 23%
%Inh [19]: 1%
%Inh [20]: 17%
